Laboratory results published in PubChem BioAssay.
Records with an inconclusive call do not appear. Active and inactive are the calls of the source. Cut-off read from the data, not from the text of the source, unless noted: active = inhibition above about 30%; inactive = the rest.

Columns and labels:
[1] = reducers of endogenous Her2 protein level, primary screen, SKBR3 breast tumor cells, AlphaScreen, ATP viability (AID 461;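 active = Her2 level under about 52% in both replicate screens, with viability over 70% of control, limit read from the data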;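 for Her2 level: lower value means less Her2 protein in the cells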;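 for viability: percent of carrier control wells set as 100% viability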); conditions: 18-24 h, measured here: SKBR3 viability, ATP luminescence, at 10 µM
[2] = biological target: Receptor tyrosine-protein kinase erbB-2 (Homo sapiens) (UniProt P04626); experiment: as above; conditions: 18-24 h, at 10 µM, stronger effect = lower value
[3] = SK-BR-3 cell growth inhibitors, pilot screen, 24 h, human (AID 572;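 active = viability at or below 10% of carrier control in both of two separate runs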;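 note: compound exposure lasted between 18 and 24 h rather than exactly 24 h; 100% = carrier-treated control wells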); conditions: SK-BR-3 viability, CellTiter-Glo luminescence, at 10 µM, stronger effect = lower value
[4] = HUVEC growth inhibition – cell-based, human, primary screen (AID 575;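 active = viability at or below 30% in both replicate assays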;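 note: 100% = median of untreated cell wells with 0.1% DMSO on each plate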); conditions: HUVEC proliferation, CellTiter-Glo luminescence, 72 h; at 10 µM; stronger effect = lower value
[5] = growth inhibitors of H69AR lung tumor, primary screen, human, duplicate replicates (AID 580;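 active = viability at or under a set limit in both replicates, limit being median viability minus 3 SD, cut at about 48% in these data, passing the limit was not always enough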;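 note: 100% = mean luminescence of untreated wells and 0% = no signal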); conditions: H69AR lung tumor cells viability, ATP luminescence, 72 h; at 10 µM; stronger effect = lower value
[6] = reversal of MRP1-mediated doxorubicin resistance, pilot screen, H69AR cells, doxorubicin co-treatment (AID 601;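 active = viability loss from added drug above about 55%, and viability with drug at most 40%, in both replicates, limit read from the data, passing the limit was not always enough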); conditions: CellTiter-Glo, 72 h, at 10 µM; for differential viability (reversal): stronger effect = higher value
[7] = 384-well plate pilot, post-Golgi transport modulator project, inhibition of yeast transport mutant growth (AID 636; in the data active = inhibition above about 31%); conditions: absorbance 615 nm, about 18 h, stronger effect = higher value
[8] = growth suppression of yeast trafficking mutant, preliminary HTS, modulators of trafficking downstream of Golgi apparatus project, 1536-format plate, OD 615 nm (AID 637); conditions: yeast transport mutant growth, absorbance 615 nm, 18 h; stronger effect = higher value
[9] = OD615 S. cerevisiae growth inhibition, permissive medium, pilot counter-assay, permissive growth control for S. cerevisiae lifespan shortening project (AID 705;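 active = growth inhibition above 25% in both replicates, a cutoff set 3 SD above the mean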); conditions: OD615, 24 h, at 10 µM, stronger effect = higher value
[10] = Restrictive medium S. cerevisiae growth inhibition, OD615, pilot screen of yeast lifespan reduction project, restrictive growth control (AID 706;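 active = growth inhibition above a set limit, 3 SD over mean compound inhibition, in both replicates, cut at about 43% in these data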;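 note: modified DeaD lifespan yeast strain shifted to restrictive glucose medium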); conditions: OD615, 48 h, at 10 µM, stronger effect = higher value
[11] = viability gain of MRP-1-high H69AR cells under doxorubicin, pilot screen, MRP-1 activator project, CellTiter-Glo, duplicate (AID 807;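 active = viability increase at or above a cutoff of the median across tested compounds plus 3 SD, cut at about 8.5% in these data, passing the limit was not always enough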;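 note: compound pretreatment 18-22 h then 72 h combined with doxorubicin; 0% = doxorubicin alone and 100% = vehicle without doxorubicin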); conditions: H69AR viability with doxorubicin, CellTiter-Glo luminescence; at 10 µM; stronger effect = higher value
[12] = growth suppression of beta-catenin knockout HCT116, pilot screen, human colon tumor cells (AID 823;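 active = cell viability at or below a set limit in both duplicate runs, the limit being the all-compound median minus 4 SD, cut at about 23% in these data, passing the limit was not always enough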;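 note: 0% = wells killed by 20 µM Hyamine and 100% = untreated DMSO cell wells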); conditions: CellTiter-Glo, 60 h, at 10 µM, stronger effect = lower value
[13] = growth suppression of PTEN-deleted HCT116, pilot screen, cell-based, HCT116 clonal line, CellTiter-Glo (AID 824;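 active = viability at or below 27.92% in each of two runs, the all-compound median minus 4 SD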;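 note: 0% = 20 µM Hyamine control and 100% = vehicle cell control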); conditions: 60 h, at 10 µM, stronger effect = lower value
[14] = inhibitors of the yeast RAM network, pilot screen, dse1pr::URA3 reporter, 5-FOA selection (AID 869;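 active = inhibition over a set limit, the all-compound mean plus 3 SD, in both replicate runs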;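 note: 0% = DMSO wells with no growth and 100% = 10 µM 1-NA-PP1 with full growth; RAM network block rescues cells from 5-FOA so hits raise OD615 growth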); conditions: S. cerevisiae dse1pr::URA3 5-FOA growth, OD615, 2 d; at 10 µM; stronger effect = higher value; strain carries analog-sensitive mutant Cbk1 kinase
[15] = RAM signaling pathway blockade in yeast – S. cerevisiae, Pdr1DBD-CYC8 efflux-inhibited sensitized strain, primary screen (AID 1298;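 active = RAM network inhibition above 8.4% in each of two replicates, 3 SD over the compound average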;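 note: 0% = DMSO untreated cells without growth and 100% = 10 µM 1-NA-PP1 full growth; higher means more yeast growth rescued from 5-FOA killing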); conditions: S. cerevisiae cbk1-as DSE1-URA3 strain, 5-FOA growth OD615, 2 d; at 50 µM; stronger effect = higher value
[16] = H69AR cells + 2 uM doxorubicin, measured here: viability with 2 uM doxorubicin, stronger effect = lower value
[17] = H69AR cells, compound alone cytotoxicity

Receptor tyrosine-protein kinase erbB-2 (Homo sapiens), sequence (P04626 whole entry, looked up): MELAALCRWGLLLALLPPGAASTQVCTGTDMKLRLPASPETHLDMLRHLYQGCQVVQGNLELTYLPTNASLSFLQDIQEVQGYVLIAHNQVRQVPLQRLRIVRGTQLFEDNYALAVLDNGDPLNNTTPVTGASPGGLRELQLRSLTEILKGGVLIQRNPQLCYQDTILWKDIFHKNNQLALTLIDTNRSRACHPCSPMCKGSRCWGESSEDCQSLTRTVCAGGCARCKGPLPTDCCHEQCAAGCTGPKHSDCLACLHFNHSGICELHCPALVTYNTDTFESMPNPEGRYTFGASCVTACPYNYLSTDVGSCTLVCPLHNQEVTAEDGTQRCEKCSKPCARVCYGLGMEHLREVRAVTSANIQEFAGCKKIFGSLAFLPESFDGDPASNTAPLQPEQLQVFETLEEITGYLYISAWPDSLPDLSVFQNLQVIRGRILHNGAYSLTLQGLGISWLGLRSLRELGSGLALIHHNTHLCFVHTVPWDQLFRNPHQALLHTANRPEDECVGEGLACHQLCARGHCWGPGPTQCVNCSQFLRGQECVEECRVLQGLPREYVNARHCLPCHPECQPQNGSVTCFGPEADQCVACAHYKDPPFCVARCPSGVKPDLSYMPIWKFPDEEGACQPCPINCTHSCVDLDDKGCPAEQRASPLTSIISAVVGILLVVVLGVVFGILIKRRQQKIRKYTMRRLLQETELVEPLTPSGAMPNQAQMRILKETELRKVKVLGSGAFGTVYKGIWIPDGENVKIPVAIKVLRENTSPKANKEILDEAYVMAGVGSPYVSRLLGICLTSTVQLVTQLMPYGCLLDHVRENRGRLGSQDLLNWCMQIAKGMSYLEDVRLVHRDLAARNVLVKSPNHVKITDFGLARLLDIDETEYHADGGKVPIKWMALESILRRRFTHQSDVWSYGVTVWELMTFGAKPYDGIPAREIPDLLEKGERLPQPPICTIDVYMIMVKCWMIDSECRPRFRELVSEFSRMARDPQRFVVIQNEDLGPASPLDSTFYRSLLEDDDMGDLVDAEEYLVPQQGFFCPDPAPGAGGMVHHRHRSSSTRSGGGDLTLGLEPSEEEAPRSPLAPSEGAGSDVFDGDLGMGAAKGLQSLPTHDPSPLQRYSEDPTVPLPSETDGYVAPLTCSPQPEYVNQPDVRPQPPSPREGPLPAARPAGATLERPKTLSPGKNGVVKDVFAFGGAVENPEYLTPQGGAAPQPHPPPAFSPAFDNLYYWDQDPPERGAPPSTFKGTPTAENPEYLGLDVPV

CCOC(=O)N1CCC(NC(=O)c2ccc3c(c2)N(CC)CCS3)CC1
inactive: Her2 level [2] 91.5% | viability [3] 94.5% | viability [4] 100% | viability [5] 74.2% | differential viability (reversal) ([6]; H69AR cells + 2 uM doxorubicin) -5.34% | inhibition [7] -6.93% | inhibition [8] -0.33% | growth inhibition [9] -10.9% | growth inhibition [10] -0.105% | viability increase [11] -3.08% | viability [12] 98.2% | viability [13] 97% | inhibition [14] 3.51% | RAM network inhibition [15] 2.26%
94.5%: viability [1]
79.6%: viability [6, 16]
74.2%: viability [6, 17]

COc1ccc(S(=O)(=O)N2CCC(C(=O)Nc3c(F)cccc3F)CC2)cc1
inactive: Her2 level [2] 111% | viability [3] 88.5% | viability [4] 96.5% | viability [5] 97.6% | differential viability (reversal) ([6]; H69AR cells + 2 uM doxorubicin) 0.885% | inhibition [7] 0.93% | inhibition [8] -4.17% | growth inhibition [9] -11.9% | growth inhibition [10] -14.8% | viability increase [11] -2.23% | viability [12] 99.6% | viability [13] 101% | inhibition [14] 3.77% | RAM network inhibition [15] 3.07%
96.8%: viability [6, 16]
88.5%: viability [1]
97.6%: viability [6, 17]

Cc1noc(/C=C/N(C)C)c1S(=O)(=O)N1CCc2ccccc21
99%: viability [1]
95.9%: viability [6, 16]
inactive: Her2 level [2] 106% | viability [3] 99% | viability [4] 67.4% | viability [5] 75.7% | differential viability (reversal) ([6]; H69AR cells + 2 uM doxorubicin) -20.2% | inhibition [7] 0.13% | inhibition [8] -3.83% | growth inhibition [9] -22.4% | growth inhibition [10] -28.7% | viability increase [11] -6.84% | viability [12] 84.4% | viability [13] 68.7% | inhibition [14] 1.65% | RAM network inhibition [15] 10%
75.7%: viability [6, 17]

Cc1c(C(=O)OCCOC(C)C)[nH]c2c1C(=O)CC(c1ccco1)C2 (stereo not given)
72.7%: viability [6, 16]
inactive: Her2 level [2] 73% | viability [3] 81% | viability [4] 50.2% | differential viability (reversal) ([6]; H69AR cells + 2 uM doxorubicin) -34.4% | inhibition [7] 1.47% | inhibition [8] -4.59% | growth inhibition [9] -3.61% | growth inhibition [10] -3.07% | viability increase [11] -4.69% | inhibition [14] 0.735% | RAM network inhibition [15] -1.95%
38.3%: viability [6, 17]
81%: viability [1]
active: viability [5] 38.3% | viability [12] 17.1% | viability [13] 17.8%

COCCNC(=O)C(C)N(c1ccc(Oc2ccccc2)cc1)S(C)(=O)=O (stereo not given)
112%: viability [1]
89%: viability [6, 16]
96.5%: viability [6, 17]
inactive: Her2 level [2] 95.5% | viability [3] 112% | viability [4] 102% | viability [5] 96.5% | differential viability (reversal) ([6]; H69AR cells + 2 uM doxorubicin) 7.53% | inhibition [7] -0.65% | inhibition [8] 3.44% | growth inhibition [9] -4.62% | growth inhibition [10] 4.17% | viability increase [11] -0.82% | viability [12] 90.7% | viability [13] 91.6% | inhibition [14] -0.1% | RAM network inhibition [15] 3.42%
